Sampled rows, rich in hits. Any-hit rate of the full collection: about 19%.
CHX counter: counter-screen hit for Shiga toxin inhibitors, cycloheximide | cell reporter, cycloheximide protein synthesis inhibition counterscreen | max response, % | 300,000 compounds, 12% hits; in the data active = max response mostly above about 13%, no sharp cut-off; inactive = mostly below about 14%; note: read at 38.3 µM for the half of the compounds with a filed dose; 0% is about no effect
Lassa entry inh: blocks Lassa virus binding to or entry into cells | Potency, µM (doses to about 37.9 µM), for inactives: at the top dose activity change, negative = inhibition, actives largely listed as inhibitors | Lassa virus pseudotype entry inhibition, cell reporter | 300,000 compounds, 1.2% hits; calls by dose curve; tested in HEK293 cells; note: potency is the fitted concentration of half-maximal effect; % is set by controls: 0 for no effect and ±100 for the full control effect; nearly all actives have a fitted effect of over 50% in size
Marburg entry inh: inhibitors of Marburg virus binding or cell entry; 300,000 compounds, 1.8% hits; Marburg virus pseudotyped entry inhibition, cell reporter; AID 540276; Potency, µM (series often up to 37.8 µM), for the others: at the top dose activity change, negative = inhibition, usual class: inhibitors; calls by dose curve; tested in HEK293 cells; note: potency is the fitted concentration of half-maximal effect; % is set by controls: 0 for no effect and ±100 for the full control effect
Pf growth 48h: P. falciparum growth inhibition at 48 hours (one generation); P. falciparum luciferase growth in erythrocytes, 48 h; Potency, µM (top dose mostly 28.7 µM), without a hit: at the top dose activity change, negative = inhibition, hits mostly inhibitors; 310,000 compounds, 5.9% hits; AID 504832; note: potency is the fitted concentration of half-maximal effect; % is set by controls: 0 for no effect and ±100 for the full control effect
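Luciferase-expressing parasites in RBCs, 2% Hct / 0.1% parasitemia final; RPMI 1640 + 0.5% Albumax; 37 C, 5% CO2, one generation; luminescence read-out, lower signal = inhibition.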
Pf growth 96h: P. falciparum growth inhibition at 96 hours; AID 504834; Potency, µM (doses to about 28.7 µM), inactives show at the top dose activity change, negative = inhibition, most hits filed as inhibitors; P. falciparum luciferase reporter growth, 96 h; 320,000 compounds, 6.9% hits; note: potency is the fitted concentration of half-maximal effect; % is set by controls: 0 for no effect and ±100 for the full control effect
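Parasite growth measured via integrated firefly luciferase reporter in P. falciparum. Infected erythrocytes at 2% hematocrit, 0.05% parasitemia final were treated 96 hours at 37 C under 5% CO2, and luminescence was read.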
Shiga toxin inh: blocks Shiga toxin action in Vero cells; Vero cells, Shiga toxin protein synthesis inhibition reporter; 290,000 compounds, 9.2% hits; inhibition, % at 38.7 µM; AID 2315; in the data active = inhibition mostly above about 28%, no sharp cut-off; inactive = mostly below about 43%; note: 0% is about no effect
Starred values were filed as active, the others as inactive; i = inactive; ? = inconclusive; / = not tested or not shown; [ ] = remark or other dose. Unless noted, calls come from the whole dose curve; as a rule, active = well fitted inhibition curve with a large enough effect; inconclusive = small, poorly fitted or top-dose-only effect, or another doubt; inactive = no such curve, though single readings can be large or run the other way.

SMILES | CHX counter | Lassa entry inh | Marburg entry inh | Pf growth 48h | Pf growth 96h | Shiga toxin inh
CCO/C=C1/C(=O)N(c2ccccc2OC)C(=O)c2ccccc21 | -3 | / | 1%[46.1 µM] | 7% | 18% | -16
C[C@@H](C(=O)O)c1ccc(C(=O)c2ccccc2)s1 | / | / | / | 6%[12.8 µM] | -14%[12.8 µM] | /
COc1ccc([N+](=O)[O-])cc1NC(=O)C(C)N(C)Cc1cccc(OC)c1OC (stereo not drawn) | -3 | ? | ? | -18% | ? | -8
COC(=O)c1c(NC(=O)C2c3ccccc3Oc3ccccc32)sc2c1CCC(C(C)(C)C)C2 (stereo not drawn) | / | -5%[46.1 µM] | ? | / | / | /
CCCN(Cc1ccccc1)C(=S)Nc1ccc(OC(F)F)cc1 | 5 | 17% | ? | 3% | 7% | -3
OC(CCN1CCCCC1)c1ccc(-c2ccccc2)cc1 (stereo not drawn) | 52* | / | / | / | 4.7µM* | 72*
Cc1cc(C)n(C(=O)CNC(=O)c2ccc(C(C)(C)C)cc2)n1 | 34* | / | / | 17% | 24% | 24
Clc1ccc(OCCOCCOc2cccc3cccnc23)c(Br)c1 | -2 | 0% | -19% | 2% | -7% | -6
CC(=O)Nc1cccc(N=NN2CCCCC2)c1 | 17 | 18% | -19%[46.1 µM] | 9% | -2% | 38
O=C1C(Nc2ccccc2)=C2CCCC=C2N1c1ccccc1 | 18 | ? | 0%[46.1 µM] | i | -6% | 31
CC1(c2cnc(Nc3ccccc3)s2)CCC(=O)O1 (stereo not drawn) | 34* | 4% | -10%[46.1 µM] | 53% | 47% | 64*
COc1ccccc1-n1c(SCC(=O)Nc2cccc3ccccc23)nc(O)cc1=O | -1 | -9% | -2% | / | -6% | 18
Cc1c(CC(=O)O)c(=O)oc2cc(OCc3ccc(Br)cc3)ccc12 | 16* | -1% | ? | / | 50% | 27
Cc1cc(C(=O)N2CCN(c3ccc([N+](=O)[O-])cc3)CC2)c(C)o1 | 10 | / | / | -7% | 0% | 11
O=C(CSc1nc2scc(-c3ccco3)c2c(=O)n1-c1ccccc1)N1CCOCC1 | -3 | 4.1µM* | ? | -22% | ? | -13
Cc1cc(C)nc(CCNC(=O)c2cc(COc3ccccc3)on2)n1 | 36* | 1%[46.1 µM] | -1%[46.1 µM] | -12% | ? | 56*
CCOc1ccc(NC(=O)CSc2nc(C3CC3)nc3ccccc23)cc1 | 6 | 1% | -16%[46.1 µM] | -23% | -6% | -5
Cc1onc(-c2c(F)cccc2Cl)c1C(=O)Nc1nc2ccccc2[nH]1 | 59* | ? | -18%[46.1 µM] | / | -99% | 60*
CN(c1ccc(OCC(=O)Nc2ccc3[nH]c(=O)[nH]c3c2)cc1)S(=O)(=O)c1ccc(Cl)cc1 | 8 | 23µM* | ? | / | -49% | -16
Cc1ccc(S(=O)(=O)NC(=O)NCc2ccc3c(c2)OCO3)cc1 | -1 | 20% | 25% | 0% | 6% | -8
COc1cccc(C(=O)N2CCC3(CC2)OCCO3)c1 | -3 | / | / | 3% | ? | 12
Cn1c2c(c(=O)[nH]c1=O)C(NC(=O)c1ccco1)(C(F)(F)F)C(=O)N2 (stereo not drawn) | -2 | 15% | 4% | -9% | -1% | -15
Clc1ccccc1CN1CCNCC1 | -2 | ? | 8% | 21% | 8.3µM* | -25
Cc1ccc2cc(CN(CCN(C)C)C(=S)Nc3ccccc3)c(=O)[nH]c2c1C | -3 | ? | ? | -22% | 1% | -12
Cc1c(F)c(N2CCNC(C)C2)cc2c1c(=O)c(C(=O)O)cn2C1CC1 (stereo not drawn) | / | / | / | -19% | 6.7µM* | /
SMILES | CHX counter | Lassa entry inh | Marburg entry inh | Pf growth 48h | Pf growth 96h | Shiga toxin inh
COc1ccc2cc(CN(CCCN3CCOCC3)Cc3nnnn3C3CCCC3)c(=O)[nH]c2c1 | 6 | -5% | ? | 10µM* | 5.2µM* | -5
CCCN1CCCC2Cc3nc(N)ncc3CC21 (stereo not drawn) | / | / | / | -5% | 12µM* | /
CC(NC(=O)/C(=C/c1ccc2c(c1)OCO2)NC(=O)c1cccc([N+](=O)[O-])c1)C(=O)O (stereo not drawn) | 19 | 3% | 8%[46.1 µM] | 14% | ? | -13
O=C(Nc1nc2ccc(F)cc2s1)C1CCN(S(=O)(=O)c2cc([N+](=O)[O-])ccc2Cl)CC1 | 34* | ? | ? | ? | ? | 52*
CCN(c1ccccc1)S(=O)(=O)c1ccc(Cl)c(NC(=O)Nc2ccc(Cl)cc2C#N)c1 | 30* | ? | ? | ? | -90% | 47*
Cc1ccc2c(c1)N(C(=O)CCC(=O)NCc1cccnc1)CC(C)O2 (stereo not drawn) | -4 | / | / | -9% | 13µM* | 2
O=C(N/N=C/c1sc2ccccc2c1O)c1ccccc1 | 50* | ? | ? | 4.7µM* | ? | 61*
COc1ccccc1C1CCN(c2ccc(CO)cc2[N+](=O)[O-])CC1 | 14* | ? | ? | 125% | 4% | 18

From PubChem
